Reference: PubChem BioAssay (NCI)
This is part of a sample that, as a whole, favours compounds with a hit. Of some 79,000 tested, about 15% had one in any assay. The source made the active and inactive calls. Cut-off read from the data, not from the text of the source: active = growth inhibition above about 70%; inactive = the rest.

Test: NCI Yeast Anticancer Drug Screen. Data for the mgt1 strain (AID 153)
Conditions: S. cerevisiae mgt1 mutant growth inhibition, hits give high values
Method: Growth inhibition of yeast strains with defined genetic alterations is measured as a screen for potential anti-cancer activity. Selected strains with alterations in DNA damage repair or cell cycle control were exposed to compounds and growth inhibition was measured relative to vehicle treated controls. The strain used in this assay is mgt1

Measured: growth inhibition

CCN(CC)C(=S)N/N=C(/C)c1cccc(/C(C)=N\NC(=S)N(CC)CC)n1
active: at 100.0 µM 91%
inactive: at 1.2 µM 0% | at 3.7 µM -14% | at 11.0 µM 0% | at 33.0 µM 61%

CCCCCCCCCCC(=O)Cl
inactive: at 1.2 µM -21% | at 3.7 µM -25% | at 11.0 µM -28% | at 33.0 µM -32%
active: at 100.0 µM 85%

c1ccc2c(c1)NC(NC1Nc3ccccc3N1)N2
inactive: at 1.2 µM -4% | at 3.7 µM -7% | at 11.0 µM -4% | at 33.0 µM 0% | at 100.0 µM 10%

c1ccc(-c2nc3cccnc3s2)cc1
inactive: at 1.2 µM 1% | at 3.7 µM -2% | at 11.0 µM -1% | at 33.0 µM -10% | at 100.0 µM -11%

OC(COc1cccc2ccccc12)CN1CCOCC1 (stereo not given)
inactive: at 1.2 µM 8% | at 3.7 µM 26% | at 11.0 µM 42% | at 33.0 µM 52% | at 100.0 µM 55%

CC(C)=CC(=O)O[C@@H]1CC(C)(C)CC2C3=CCC4[C@]56CC[C@](O)(OC5)C(C)(C)C6CC[C@@]4(C)C3(C)CC[C@]21C(=O)O (stereo not given in full)
active: at 33.0 µM 89% | at 100.0 µM 91%
inactive: at 1.2 µM -15% | at 3.7 µM 11% | at 11.0 µM 57%

CC(=O)Nc1ccc(SC(C)=O)cc1
inactive: at 1.2 µM -55% | at 3.7 µM -45% | at 11.0 µM -32% | at 33.0 µM 44%
active: at 100.0 µM 86%

C[CH2][Sn]([CH2]C)([O]C(=O)C(OC(C)=O)c1ccccc1)[O]C(=O)C(OC(C)=O)c1ccccc1 (stereo not given)
inactive: at 1.2 µM 0% | at 3.7 µM 0% | at 11.0 µM 4% | at 33.0 µM 49%
active: at 100.0 µM 93%
